Assay [1] is described as follows: Tanguay_ZF_120hpf_JAW_legacy: (Legacy) Oregon State University Tanguay Lab 120 Hour Post-fertilization zebrafish Assay for Jaw Malformation (AID 2283638).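 For AC50: active means more embryos with jaw malformation than DMSO controls.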 Summed up: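 Dechorionated Tropical 5D wild-type zebrafish embryos, one per well, exposed statically from 6 hpf to 120 hpf at 28C in 0.64% DMSO. Jaw malformation was scored by brightfield microscopy as present or absent. It was not scored in dead embryos.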

Assay [2] is described as follows: Tanguay_ZF_120hpf_OTIC_legacy: (Legacy) Oregon State University Tanguay Lab 120 Hour Post-fertilization zebrafish Assay for Otic Vesicle Malformation (AID 2283639). The method, boiled down: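 Otic vesicle malformation is read as a yes/no morphology call at 120 hpf. Exposure is static at 28C with 0.64% (vol/vol) DMSO; embryos that die are excluded from non-mortality endpoints.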

Assay [3] is described as follows: Tanguay_ZF_120hpf_SOMI_legacy: (Legacy) Oregon State University Tanguay Lab 120 Hour Post-fertilization zebrafish Assay for Somite Malformation (AID 2283647). Summed up: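 Dechorionated Tropical 5D wild-type zebrafish embryos, one per well from 6 hpf, statically exposed at 28C to 120 hpf in 0.64% DMSO; somite malformation scored present/absent by brightfield; trimethyltin 5 uM positive control; dead embryos not scored.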

Assay [4] can be described thus: Tanguay_ZF_120hpf_PFIN_legacy: (Legacy) Oregon State University Tanguay Lab 120 Hour Post-fertilization zebrafish Assay for Pectoral Fin Malformation (AID 2283648).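 Note: each larva judged yes or no for fin defect by brightfield with dead larvae skipped.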 The method, boiled down:
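Dechorionated Tropical 5D wild-type zebrafish embryos, one per well, statically exposed from 6 to 120 hpf at 28C with 0.64% DMSO final. Pectoral fin malformation scored present/absent by brightfield at 120 hpf; not scored in dead embryos.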

The nature of assay [5]: Tanguay_ZF_120hpf_CFIN_legacy: (Legacy) Oregon State University Tanguay Lab 120 Hour Post-fertilization zebrafish Assay for Caudal Fin Malformation (AID 2283649). The method, boiled down: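 Dechorionated Tropical 5D wild-type embryos, one per well from 6 hpf, static exposure to 120 hpf at 28C in 0.64% DMSO. Caudal fin malformation scored by brightfield as present/absent; not scored in dead embryos.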

Assay [6] is described as follows: Tanguay_ZF_120hpf_CIRC_legacy: (Legacy) Oregon State University Tanguay Lab 120 Hour Post-fertilization zebrafish Assay for Circulatory Malformation (AID 2283651). Summed up: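 Using wild-type Tropical 5D zebrafish, we exposed dechorionated embryos from 6 to 120 hpf in embryo medium with 0.64% DMSO. Circulatory defects were scored as present or absent; 5uM trimethyltin chloride served as positive control.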

A short description of assay [7]: Tanguay_ZF_120hpf_SWIM_legacy: (Legacy) Oregon State University Tanguay Lab 120 Hour Post-fertilization zebrafish Assay for Swim Bladder Malformation (AID 2283654).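 Note: swim bladder malformation in each larva scored yes or no under brightfield.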 Summed up: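 Dechorionated wild-type Tropical 5D zebrafish embryos, one per well from 6 hpf, were statically exposed at 28C until 120 hpf in 0.64% DMSO. Swim bladder malformation scored as present/absent by brightfield microscopy; not scored in dead larvae.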

The nature of assay [8]: Tanguay_ZF_120hpf_TRUN_legacy: (Legacy) Oregon State University Tanguay Lab 120 Hour Post-fertilization zebrafish Assay for Truncated Body (AID 2283655). The method, boiled down: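 Dechorionated Tropical 5D wild-type embryos placed singly from 6 hpf and statically exposed to 120 hpf at 28C, final DMSO 0.64%. Truncated body scored as present/absent by brightfield; not scored in dead embryos.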

A short description of assay [9]: Tanguay_ZF_120hpf_NC_legacy: (Legacy) Oregon State University Tanguay Lab 120 Hour Post-fertilization zebrafish Assay for Notochord and Tail Malformation (AID 2283656). Summed up: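 Dechorionated 5D zebrafish, 1/well from 6 hpf; static exposure to 120 hpf, 28C, sealed, dark; final DMSO 0.64% v/v. NC scored binary (present/absent); dead embryos not scored. Fit vs DMSO baseline, gain direction.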

A short description of assay [10]: Tanguay_ZF_120hpf_TR_legacy: (Legacy) Oregon State University Tanguay Lab 120 Hour Post-fertilization zebrafish Assay for Touch Response (AID 2283667). Summed up: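 Tropical 5D wild-type zebrafish embryos statically exposed to 120 hpf at 28°C, sealed and dark-covered, 0.64% DMSO final; touch response scored as present/absent by brightfield microscopy at 120 hpf. Trimethyltin chloride 5 uM positive control; dead embryos not scored.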

Assay [11] in a line: Tanguay_ZF_120hpf_PIG_legacy: (Legacy) Oregon State University Tanguay Lab 120 Hour Post-fertilization zebrafish Assay for Pigmentation Malformation (AID 2283650). The method, boiled down: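 Dechorionated Tropical 5D wild-type embryos, one per well from 6 hpf, statically exposed at 28C in the dark until 120 hpf, 0.64% DMSO final. Pigmentation scored present/absent by brightfield microscopy; dead embryos not scored; fitted versus DMSO.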

Assay [12] is described as follows: CCTE_Padilla_ZF_144hpf_TERATOSCORE: (Legacy) CCTE's 144 Hour Post-fertilization zebrafish Assay Teratoscore, Padilla Lab (AID 2283679; active = hit-call score of the fitted dose curve at least 0.9, where 1 is the maximum; inactive = score below 0.9;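 for AC50: zebrafish embryos with chorions exposed by immersion from 6-8 hpf to 5 dpf with daily renewal; teratogenicity score from eye scoring of death hatching and malformations at 144 hpf; higher score means more developmental defects relative to DMSO baseline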). Summed up: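 Larvae scored by eye at 144 hpf for death, hatching and malformations after a day in clean Hanks'. Before that, daily-renewed exposure at 80 uM (0.4% DMSO, 26C) from roughly 6-8 hpf through 5 dpf, 4 embryos per chemical.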

A short description of assay [13]: STM_H9_OrnithineISnorm_perc: Stemina devTOX quickPredict H9 human embryonic stem cell (hESC)-based Assay for Ornithine (ORN) Metabolite Biomarker, Normalized (AID 2283712; active = hit-call score of the fitted dose curve at least 0.9, where 1 is the maximum; inactive = score below 0.9;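 note: ornithine released into spent medium during last day measured by mass spectrometry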). Summed up: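 Cells: undifferentiated H9 hESC. Dosing: 72 h, media replaced every 24 h. Sample: final 24-h conditioned media, 40% acetonitrile. Read: UPLC-HRMS ornithine area vs 13C standard, % DMSO control.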

In assay [14] the test system is Thyroperoxidase (TPO), gene 54314. The assay is described as follows: CCTE_Simmons_AUR_rTPO: CCTE's Amplex UltraRed Assay for Thyroperoxidase (TPO) Inhibition, Simmons Lab (AID 2283662).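 Note: potency for loss of signal meaning inhibition of peroxidase activity.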 The method, boiled down:
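Rat thyroid microsomes (5 ug protein) were incubated with test compound (8 concentrations, 5 nM–87.5 uM final, 0.5% DMSO), 25 uM Amplex UltraRed and 300 uM H2O2 in 200 mM phosphate buffer for 30 min at 37C in the dark; fluorescence read at 544/590 nm.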

Assay [15] can be described thus: CCTE_Simmons_CellTiterGLO_HEK293T: Viability Assessment in CCTE's Assays for Thyroperoxidase (TPO) Inhibition, Simmons Lab (AID 2283665).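 For AC50: cells exposed to compound for 24 h before readout; actives reduce ATP signal below DMSO vehicle meaning cytotoxicity.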 Summed up:
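Cytotoxicity counter-screen: human HEK293T cells in low-serum (1% FBS) medium receive test chemical, 5 nM to 87.5 uM final, for 24 h; ATP is quantified by luciferase luminescence.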
Background: In ATP-based viability assays light output follows the ATP content of the culture.

Consider 20 molecules from PubChem BioAssay (EPA / NIEHS).

Records with an inconclusive call do not appear. Activity calls are given as the source filed them. Rule for the calls, unless noted: active = hit-call score of the fitted dose curve at least 0.9, where 1 is the maximum; inconclusive = response in the unintended direction; inactive = score below 0.9.

The term AC50 denotes the midpoint of the concentration-response curve, whichever way the signal moves.

With `CCOS(=O)(=O)OCC`, the molecule was classed as inactive in assay [1], in assay [2], in [3], in [4], in [5] and in assay [6]. In addition, the outcome in [7], in assay [8], in [9] and in assay [10] was inactive.

Take `O=C(O)C(Cl)Cl`: the outcome in assay [1], in assay [2], in assay [3], in assay [4], in [5] and in [11] was inactive. For the same molecule, the molecule was called inactive in assay [6], in assay [7], in assay [8], in assay [9], in [10] and in [12]. Besides, the outcome in [13] was inactive.

Turning to `ClC(Cl)(Cl)c1ccccc1`, the molecule was called inactive in [1], in assay [2], in assay [3], in assay [5], in assay [11] and in [6].

Consider `O=P1(N(CCCl)CCCl)NCCCO1` (configuration not stated), for which the call in [1], in assay [2], in [3], in assay [4], in assay [5] and in assay [11] was inactive. Also, the outcome in [6], in [7], in assay [8] and in assay [9] was inactive.

Consider `c1ccc(OP(Oc2ccccc2)Oc2ccccc2)cc1`, for which the call in assay [1], in [2], in assay [3], in assay [4], in [5] and in [11] was inactive. The molecule was called inactive in [6], in assay [7], in assay [8], in assay [9], in assay [15] and in assay [10]. Besides, the AC50 in assay [14] is 8.68 µM (active).

For the molecule `Nc1ccc2ccccc2c1`, the AC50 in [1] was 34.9 µM (active); in [11] it was 46.5 µM (active); in assay [14], 0.34 µM (active); in [12], 42.1 µM (active). The result in [2], in [3], in assay [4], in assay [5], in [6] and in assay [7] was inactive. For the same molecule, the outcome in [8], in assay [9], in assay [15] and in assay [13] was inactive.

As to `CCOP(=S)(OCC)SCSCC`, the molecule was classed as inactive in assay [1], in [2], in assay [3], in [4], in [5] and in assay [11]. Moreover, the call in assay [6], in assay [7], in assay [8], in [9], in [10] and in assay [12] was inactive. The AC50 was 20.5 µM (active) in assay [14] and 13.6 µM (active) in [15].

Regarding `CCCCc1ccccc1`, the result in assay [1], in [2], in assay [3], in [4], in [5] and in [11] was inactive. The molecule was called inactive in assay [6], in assay [7], in assay [8] and in assay [10].

In the case of `Nc1ccc(Cl)cc1`, the molecule was classed as inactive in [1], in assay [2], in assay [3], in [5], in assay [11] and in assay [6]. Moreover, the outcome in assay [7], in assay [9] and in assay [15] was inactive. For the same molecule, the AC50 in assay [14] is 0.315 µM (active).

As to `CCC(C)(C)c1ccc(O)cc1`, the half-maximal activity concentration (AC50) was 14.7 µM (active) in assay [1]; 48.4 µM (active) in [2]; 36.6 µM (active) in assay [3]; 22.2 µM (active) in assay [4]; 48.8 µM (active) in assay [5]; 47.4 µM (active) in [11]. Further, the AC50 in assay [7] was 47.2 µM (active); in assay [8], 31.6 µM (active); in [9], 47.9 µM (active); in assay [14], 4.91 µM (active); in assay [15], 28.1 µM (active); in [10], 48.3 µM (active). Also, the AC50 in [12] is 14.2 µM (active); in assay [13], 78.2 µM (active). In addition, the outcome in assay [6] was inactive.

Take `OCC1CO1` (configuration not stated): the call in assay [1], in assay [2], in assay [3], in assay [4], in [5] and in assay [11] was inactive. The outcome in assay [6], in assay [8] and in assay [10] was inactive.

Regarding `O=C(O)C1C(C(=O)O)C2(Cl)C(Cl)=C(Cl)C1(Cl)C2(Cl)Cl` (configuration not stated), the molecule was classed as inactive in assay [1], in assay [2], in assay [3], in [4], in [5] and in assay [11]. Moreover, the result in [6], in assay [7], in assay [8], in assay [9], in assay [10] and in [13] was inactive.

Take `[N-]=[N+]=[N-]`: the outcome in [1], in assay [2], in [3], in assay [4], in [5] and in assay [11] was inactive. The molecule was called inactive in assay [6], in [7], in assay [9], in [15], in assay [10] and in assay [12].

Consider `c1cc2c3c(cccc3c1)CC2`, for which the molecule was called inactive in assay [1], in assay [2], in assay [3], in assay [4], in assay [5] and in [11]. The result in assay [6], in [7], in assay [9] and in assay [10] was inactive.

Turning to `O=[N+]([O-])c1ccc(Cl)c(Cl)c1`, the outcome in [1], in assay [2], in [3], in assay [4], in assay [5] and in assay [11] was inactive. In addition, the molecule was classed as inactive in assay [6], in assay [8], in assay [9] and in assay [10].

For the molecule `O=P(Oc1ccccc1)(Oc1ccccc1)Oc1ccccc1`, the outcome in [1], in assay [2], in assay [3], in [4], in assay [5] and in assay [11] was inactive. The outcome in [7], in assay [8], in [9], in assay [10] and in assay [13] was inactive. The concentration at half-maximal activity (AC50) in assay [12] was 6.17 µM (active).

In the case of `O=[N+]([O-])c1ccccc1`, the call in assay [1], in [2], in assay [3], in assay [4], in [5] and in assay [6] was inactive. Moreover, the outcome in assay [7], in assay [8], in [10] and in assay [13] was inactive.

For the molecule `CSC(C)(C)C=NO`, the result in assay [1], in [2], in [3], in [4], in assay [5] and in assay [11] was inactive. In addition, the outcome in [6], in assay [7], in assay [8], in assay [9] and in [10] was inactive.

Take `CCOP(=S)(Oc1ccc([N+](=O)[O-])cc1)c1ccccc1` (configuration not stated): the molecule was called inactive in assay [1], in assay [2], in [3], in assay [4], in [5] and in [6]. The result in assay [7], in assay [8], in [9], in assay [15] and in assay [10] was inactive. Moreover, the AC50 in [14] was 10.2 µM (active); in [12] it was 1.19 µM (active).

Regarding `c1ccc2c(c1)Nc1ccccc1S2`, the result in assay [1], in [2], in assay [3], in [5], in assay [11] and in assay [6] was inactive. Further, the outcome in assay [7], in assay [9], in [10] and in assay [13] was inactive. Further, the AC50 in assay [14] was 15 µM (active); in assay [15], 9.57 µM (active); in assay [12] it was 14.2 µM (active).
